PostGolgi ctrl: yeast control strain growth, post-Golgi counter-screen. inhibition, % at 10 µM. hit rate 5% among 98,000. efflux-deficient yeast background strain, growth absorbance A615, 16 h
sEH act: activators of human soluble epoxide hydrolase. purified human sEH enzymatic activity, activator screen. activation, % at 2 µM. hit rate 0.04% among 91,000. AID 717; in the data active means activation above about 37%
Target sequence (P34913 whole entry, looked up): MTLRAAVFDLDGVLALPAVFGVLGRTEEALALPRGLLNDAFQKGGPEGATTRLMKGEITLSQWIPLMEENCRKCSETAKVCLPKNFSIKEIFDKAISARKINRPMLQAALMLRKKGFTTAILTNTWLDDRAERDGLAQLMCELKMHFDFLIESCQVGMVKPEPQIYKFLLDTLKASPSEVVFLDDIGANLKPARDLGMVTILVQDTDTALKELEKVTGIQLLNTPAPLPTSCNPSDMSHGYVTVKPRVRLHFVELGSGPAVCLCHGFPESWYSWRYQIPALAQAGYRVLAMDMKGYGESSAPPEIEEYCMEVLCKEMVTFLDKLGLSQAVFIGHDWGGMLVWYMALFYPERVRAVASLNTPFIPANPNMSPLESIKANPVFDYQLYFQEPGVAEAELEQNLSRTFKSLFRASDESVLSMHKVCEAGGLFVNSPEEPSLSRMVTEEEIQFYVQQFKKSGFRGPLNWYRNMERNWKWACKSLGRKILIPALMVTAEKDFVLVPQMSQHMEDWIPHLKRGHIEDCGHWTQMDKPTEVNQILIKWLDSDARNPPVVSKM
sEH inh: soluble epoxide hydrolase (human) inhibition; P34913; recombinant human sEH enzymatic activity assay; inhibition, % at 2 µM; hit rate 0.34% among 91,000; in the data active means inhibition above about 80%
PostGolgi yeast: growth inhibition of a yeast mutant, post-Golgi transport screen. post-Golgi transport phenotypic cell assay. inhibition, % at 10 µM. hit rate 0.9% among 98,000;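 further: yeast cells grown in 1536-well plates; yeast grown about 18 h at 30C before absorbance read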
Cav32 inh: human Cav3.2 channel inhibition, primary screen; O95180; hit rate 4% among 100,000; B-score at 10 µM; Cav3.2-expressing cells, Fluo-4 calcium fluorescence FDSS; stronger effect = lower value;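 active means single-dose well whose peak fluorescence ratio is a statistical outlier from its plate by either plate-standardised score or position-corrected B-score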
* = called active by the depositor; . = no result given; ! = not active in a repeat. Compounds with a hit are over-represented: about 7.8% of the library has one in this group of screens. Unless noted, no stated cut-off is given here; in the data, active means inhibition above about 30%; inactive means the rest.

SMILES | PostGolgi ctrl | sEH act | sEH inh | PostGolgi yeast | Cav32 inh
Cc1cc(/C=N\NC(=O)CC(=O)NC2CCCCC2)c(C)n1-c1ccc(Cl)c(Cl)c1 | 10.0 | -10.2 | 12.8 | -7.3 | -2.91
Cc1cc(NC2CCCCC2)nc(-c2ccccc2O)n1 | 17.6 | -1.8 | -1.0 | 4.6 | -1.53
Cc1cc(C)c2nc(N3CCCN(C(=O)c4cnccn4)CC3)c(C#N)cc2c1 | 10.1 | -9.6 | 8.4 | -8.0 | 1.63
Cc1ccc(OCC(=O)Nc2oc(-c3ccccc3)c(-c3ccccc3)c2C#N)cc1 | . | 2.1 | -3.4 | . | -7.54*
N[C@@H](Cc1ccc(O)cc1)c1nnc([C@H](CO)NC(=O)C2CCNCC2)o1 | . | . | . | . | -0.659
Cc1cc(C(F)F)n2nc(C(=O)Nc3sc4c(c3C#N)CCC(C)C4)nc2n1 (stereo not given) | 33.4* | 7.9 | -8.6 | 30.4* | -3.1
COc1ccc(C2C(Oc3ccccc3C)C(=O)N2Cc2ccc(F)cc2)cc1OC (stereo not given) | 9.9 | -5.5 | 6.5 | -6.0 | -4.66*
Cc1cccc(OCCCSc2nc3ccccc3[nH]2)c1 | 33.6* | -7.7 | 7.6 | 2.5 | -8.07*
Nc1n[nH]c2c1C1(CCCCC1)Cc1ccccc1-2 | 41.7* | . | . | 2.0 | 0.0276
COc1ccccc1C(=O)Oc1ccc(C(C)C)cc1 | 39.0* | 3.1 | -6.1 | -0.5 | -1.18
CC1CCN(S(=O)(=O)c2ccc(NC(=O)Cc3ccccc3)cc2)CC1 | 38.6* | -25.3 | 25.4 | -5.8 | -5.92*
N#CC1=C(N)C(C#N)(C#N)C(c2cccnc2)C2CC(c3ccccc3)CC=C12 (stereo not given) | 14.0 | 3.5 | -3.6 | 70.8* | -2.53
O=C(OCn1cncn1)c1ccc(Cl)cc1Cl | -0.9 | -11.2 | 11.8 | 2.6 | -0.243
CCOC(=O)C1=Nc2ccccc2C1=[N+]=[N-] | 100.9* | . | . | 106.3* | .
Cc1n[nH]c(C)c1N1C(=O)c2cccc3c(N4CCCCCC4)ccc(c23)C1=O | 4.8 | -13.9 | 14.5 | 4.0 | -9.66*
CN(C)c1nc(SCc2ccc(Cl)cc2)nc2c1CCCC2 | 36.9* | -2.4 | 4.1 | 11.9 | 0.441
COc1ccc(CNC(=O)c2csc(Cc3ccc(OC)cc3)n2)cc1 | 6.8 | -4.2 | 6.3 | -0.5 | -7.95*
O=C1NC(=S)SC1=C1CCCC1 | 56.0* | 8.0 | -5.8 | 22.9 | 0.126
COc1ccccc1/C=N/NC(=O)CC(=O)Nc1ccc(Cl)c(Cl)c1 | 19.7 | -6.4 | 7.1 | -5.4 | -5.3*
Cn1c(=O)c2c(nc(CN3CCOCC3)n2CCCO)n(C)c1=O | 22.6 | . | . | 8.0 | -0.756
Cc1ccc(-c2nnn(CC(=O)N(c3ccccc3F)C(CC(C)C)C(=O)NCC3CCCO3)n2)cc1 (stereo not given) | 9.6 | -3.6 | 5.6 | -29.3 | -4.43*
O=C1C=C(NCCN2CCOCC2)CC(c2ccccc2)C1 (stereo not given) | -0.4 | -2.7 | 1.5 | -7.0 | .
O=C1NCCC12C(=O)Nc1ccccc12 (stereo not given) | . | . | . | . | 0.0159
CC(C)COC(=O)C(C#N)c1nc2ccccc2nc1N1CCN(Cc2ccccc2)CC1 (stereo not given) | 18.5 | 10.6 | -6.5 | 1.1 | -3.96*
CCC(C)C(=O)Nc1nc(C)c(-c2csc(Nc3ccc(Cl)cc3)n2)s1 (stereo not given) | 23.9 | -9.3 | 14.4 | -0.3 | -0.0239
SMILES | PostGolgi ctrl | sEH act | sEH inh | PostGolgi yeast | Cav32 inh
COc1ccccc1Nc1nc(N)nc(-c2cc3ccccc3o2)n1 | 1.7 | 17.6 | -14.6 | -2.5 | -0.0806
O=C(CCCn1c(=S)[nH]c2cc3c(cc2c1=O)OCO3)N1CCN(c2ncccn2)CC1 | 43.1* | 20.0 | -20.4 | 10.4 | 0.575
CCOC(=O)c1cnn(-c2ncnc3sc4c(c23)CCC4)c1N | 4.5 | 10.7 | -10.1 | 2.3 | -0.264
Cc1ccc(C2C=C(c3ccccc3OC(F)F)Nc3ncnn32)cc1 (stereo not given) | 21.7 | . | . | 0.5 | .
CCCC(c1nnnn1CCc1ccccc1)N1CCC(C(N)=O)CC1 (stereo not given) | . | 5.3 | -5.7 | . | 0.0616
O=C(CN1CCOCC1)Nc1nc2ccc(Br)cc2s1 | 7.0 | -4.8 | 4.9 | 1.0 | -0.593
CCOC(=O)Cn1c(=N)n(Cc2ccccc2)c2ccccc21 | 17.6 | -14.5 | 14.0 | -11.5 | -0.709
Cc1cc(C)c(S(=O)(=O)Nc2ccc3c4c(cccc24)CC3)c(C)c1 | 61.1* | -3.3 | 3.7 | -0.5 | -3.19
O=C1C=C(Nc2ccc(Cl)cc2)CC(c2ccc(Cl)cc2)C1 (stereo not given) | 52.3* | 10.5 | -9.2 | 7.7 | -1.05
Cc1cc(C)nc(NC(=O)/C=C/c2ccc(Cl)cc2Cl)c1 | 56.6* | 9.0 | -6.6 | 11.9 | .
Cc1cc(C)cc(-n2nnc(C(=O)NCc3ccccc3)c2N)c1 | 8.0 | -4.8 | 5.2 | 3.9 | -0.0237
O=C(c1ccc2c(c1)OCO2)N1CCC2(CC1)Oc1ccc(Cl)cc1C(=O)C21CC(c2ccc(Cl)cc2)=NO1 (stereo not given) | . | . | . | . | 0.0361
